# An excerpt weighted towards active compounds, which were near 19% of everything screened.
# KB-3-1 tox: qHTS assay for MDR1-selective chemotherapeutics: Primary screen using the parental adenocarcinoma cell KB-3-1 | KB-3-1 viability, CellTiter-Glo ATP luminescence, 72 h | Potency, µM (titrated, usually from 46.1 µM), actives largely listed as cytotoxic | 1.4% of 400,000 active | AID 1347075, 2019; also: nearly all actives have a fitted effect of over 60% in size
#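 KB-3-1 cells, DMEM (no phenol red) + 10% FBS; compound by pin transfer, 72 h, 37 °C. Readout: CellTiter-Glo luminescence after 10 min. Data normalized, curve-fitted.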
# KB-V1 MDR tox: qHTS assay for MDR1-selective chemotherapeutics: Primary screen using the drug-selected MDR subline cells KB-V1; KB-V1 MDR cells viability, CellTiter-Glo, 72 h; Potency, µM (series often up to 46.1 µM), hits mostly cytotoxic; 3.4% of 400,000 active; AID 1347076, 2019; also: nearly all actives have a fitted effect of over 60% in size
#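 Readout: CellTiter-Glo luminescence, 10 min after addition. Cells: KB-V1 MDR subline, 72 h at 37 degrees C with compound. Analysis: corrected, normalized data fitted to concentration-effect curves.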
# TDP1 cell noCPT: qHTS for Inhibitors of human tyrosyl-DNA phosphodiesterase 1 (TDP1): qHTS in cells in absence of CPT; DT40 Tdp1-/- hTDP1 cells, no CPT, ATP luminescence, 48 h; Potency, µM (doses to about 46.2 µM), hits mostly inhibitors; 15% of 420,000 active; AID 686978, 2013; also: nearly all actives have a fitted effect of over 55% in size
#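 Readout: luminescence from CellTiter-Glo after 30 min in the dark at RT. Cells: DT40 Tdp1-/- with stable hTDP1, 400/well. Exposure: compounds alone, ≥48 hr, 37 °C.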
# TDP1 cell CPT: qHTS for Inhibitors of human tyrosyl-DNA phosphodiesterase 1 (TDP1): qHTS in cells in presence of CPT; chicken DT40 Tdp1-/-;hTDP1 cells + 20 nM CPT, ATP luminescence, 48 h; Potency, µM (series often up to 46.2 µM), actives largely listed as inhibitors; 12% of 420,000 active; also: nearly all actives have a fitted effect of over 55% in size
#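 Chicken DT40 Tdp1-/- cells stably complemented with human TDP1 were seeded at 400 cells/well in medium containing 20 nM camptothecin, exposed to pin-transferred compounds, and grown at 37 °C for at least 48 hr. Viability was read as ATP luminescence.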
# HT1080 IDH1KD tx: qHTS for induction of synthetic lethality in tumor cells producing 2HG: qHTS for the HT-1080-IDH1KD cell line; HT-1080 IDH1 knockdown viability, ATP luminescence, 48 h; Potency, µM (titrated, usually from 46.1 µM), most hits filed as cytotoxic; 2% of 360,000 active; AID 686971, 2013
#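 Using the IDH1-knockdown HT-1080 line run in the same batch and compound series as the NT line, viability after 48 h at 37 °C was determined by CellTiter-Glo luminescence and expressed as % activity.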
# HT1080-NT tox: qHTS for induction of synthetic lethality in tumor cells producing 2HG: qHTS for the HT-1080-NT fibrosarcoma cell line; HT-1080-NT fibrosarcoma viability, CellTiter-Glo ATP luminescence, 48 h; Potency, µM (top dose mostly 46.1 µM), usual class: cytotoxic; 1.6% of 360,000 active; AID 686970, 2013;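 also: NT is the 2HG producing partner of a matched IDH1 knockdown line; nearly all actives have a fitted effect of over 55% in size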
#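 750 cells/well, RPMI + 5% FBS; 2 h settle, compound pin-transfer, 48 h at 37 degrees C. CellTiter-Glo 10 min RT, luminescence. Normalized to DMSO and media-only wells.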
# Numbers stand for hits; 0 = inactive; ? = inconclusive; - = no result given; [ ] = dose if it differs, or a comment. Calls follow the shape of the dose curve; as a rule, active = well fitted curve in the direction sought with a large enough effect; inconclusive = small, poorly fitted or top-dose-only effect, or another doubt; inactive = no such curve, though single readings can be large; an effect the other way counts as inactive or inconclusive.
SMILES,KB-3-1 tox,KB-V1 MDR tox,TDP1 cell noCPT,TDP1 cell CPT,HT1080 IDH1KD tx,HT1080-NT tox
Cc1cc(C)n2c(Nc3ccc(C(C)C)cc3)c(-c3ccsc3)nc2n1,0,0,?,?,-,-
CN(C(=O)c1ccc(S(=O)(=O)N2CCCCC2)cc1)C1CCS(=O)(=O)C1 (configuration not stated),0,0,0,0,0,0
CCCCN(CCCC)CCNC(=O)c1cc(-c2cccnc2)nc2ccc(S(=O)(=O)N3CCC(C)CC3)cc12,-,-,0,3.7µM,-,-
CC(C)(C)SCCNC(=O)CN(c1ccc(F)c(Cl)c1)S(C)(=O)=O,0,18µM,0,0,0,0
CCC(=O)c1cn(CC(=O)Nc2ccc(F)cc2)c2ccccc12,0,0,0,0,0,0
CCOC(=O)c1ccc(NC(=O)C2Cc3ccccc3CN2S(=O)(=O)c2ccc(Cl)cc2)cc1 (configuration not stated),-,-,16.4µM,?,-,-
S=c1nc[nH]c2c1ncn2-c1ccc(Cl)cc1,?,10µM,0,0,0,0
O=C(NCCCN1CCCC1=O)c1ccc(Cl)c(S(=O)(=O)N2CCCCC2)c1,0,0,0,0,0,0[9.24 µM]
Cc1ccc(-c2nn(CC(=O)NC3CCCCC3)c3c2cnc2ccccc23)cc1,0,0,0,?,-,-
O=[N+]([O-])c1ccccc1S(=O)(=O)Nc1cccc(S(=O)(=O)N2CCCC2)c1,0,0,0,0,0,0
CC1(C)OC2C(CO)OC(n3cnc4c(=O)[nH]c(N)nc43)C2O1 (configuration not stated),-,-,0,0,-,-
COCCn1c(=NC(=O)c2sc3ccccc3c2Cl)sc2cc(S(N)(=O)=O)ccc21,0,0,13µM,?,0,0
CCOc1ccccc1NC(=O)CCCNC(=O)Cn1cnc2sc(C)c(C)c2c1=O,0,0,?,?,0,0
CCOc1ccc(S(=O)(=O)N2CCCCC2)cc1NC(=O)c1ccccc1,0,0,?,0,0,0
Nc1nnnn1/N=C/c1ccc(N2CCCCC2)c([N+](=O)[O-])c1,0,0,13µM,20.6µM,0,0
COc1ccc(CC(=O)Nc2cc(S(=O)(=O)N3CCOCC3)ccc2N2CCOCC2)cc1,0,0,0,0,0,0
O=C(CSc1nc2ccccc2s1)N1c2ccccc2Sc2ccccc21,?,21µM,?,?,0,0
COC(=O)c1sc(NC(=O)COc2c(C)cccc2C)nc1C,0,0,12µM,0,0,0
COc1cc([N+](=O)[O-])cc(/C=N/NC(=O)Cn2nc(C)cc2C)c1O,?,?,23.1µM,?,?,?
CCOc1ccc(N(CC(=O)N/N=C/c2ccccn2)S(=O)(=O)c2ccc(Cl)cc2)cc1,0,0,21µM,?,?,?
Cc1cccc(C)c1NC(=O)C1(C)CCC(=O)N1CCc1c[nH]c2ccccc12 (configuration not stated),0,0,0,0,0,0
COc1ccc(C(=O)NCc2nnc(SC)n2-c2ccccc2C)c(OC)c1OC,-,-,0,0[9.04 µM],-,-
NC(=O)COc1ccc(Nc2nnc(-c3ccc(O)cc3)c3ccccc23)cc1,0,0,0,0,0,0
CC(C)(C)c1cc(NC(=O)c2ccc(OC3CCCC3)cc2)no1,?,16.4µM,?,?,?,0
Cc1cc2oc(=O)cc(-c3ccccc3)c2c(C)c1-c1ccc(C(F)(F)F)cc1,0,0,?,?,0,0
SMILES,KB-3-1 tox,KB-V1 MDR tox,TDP1 cell noCPT,TDP1 cell CPT,HT1080 IDH1KD tx,HT1080-NT tox
CC(C)c1ccccc1OCC(=O)Nc1ccccc1C(=O)N1CCOCC1,0,?,16µM,16µM,0,0
CSc1ncccc1C(=O)N1CCC1(C)C(=O)NC(C)C (configuration not stated),0,0,0,0,0,0
c1cncc(-c2nc(N3CCCCCC3)c3ccccc3n2)c1,0,4.1µM,?,?,0,0
CN(C)c1ncnc2c1ncn2[C@H]1CN(Cc2ccc(Cl)cc2)C[C@@H](CO)O1,0,0,0,?,0,?
CCCN(CCC)CCCNc1ccc(C(=O)Nc2cccc(OC)c2)cc1[N+](=O)[O-],0,0,?,?,21µM,?
O=C1C(=NO)CCc2ccccc21,?,0,20.6µM,20.6µM,?,0
CCN1/C(=N\N)c2cccc3cccc1c23,0,0,20.6µM,?,0,0
Cc1ccc(/C=N/NC(=O)CCCOc2ccc(Cl)cc2Cl)cc1[N+](=O)[O-],?,0,0,0,?,?
CCOc1ccc(S(=O)(=O)N2CCCCC2)c2ccccc12,0,0,20.6µM,18.4µM,20.6µM,0
CCOC(=O)c1cc(-c2ccccc2)n(CCC(=O)NCCc2cccc(C)c2)c1C,0,0,?,16µM,-,-
COc1ccccc1C1CN(Cc2cccc3c2OCO3)Cc2ccccc2O1 (configuration not stated),-,-,0,0[9.04 µM],-,-
O=C(CSc1ccccn1)Nc1cccc(S(=O)(=O)N2CCCC2)c1,0,0,0,0,0,0
COc1ccc(CNc2nc(-c3ccc(N(C)C)cc3)nc3ccccc23)c(OC)c1,-,-,4.11µM,4.11µM,-,-
CC(C)C(=O)OC1CCS(=O)(=O)c2sccc21 (configuration not stated),0,?,0,0,0,0
CC(=O)c1ccc(NC(=O)CCn2cccn2)cc1,0,0,0,0,-,-
CCOc1ccc(N=C2NC(=O)S/C2=C\c2ccc(N(C)C)cc2)cc1,0,20.6µM,?,0,0,0
